Source: PubChem (several laboratories)
SKKanGAS inh: S. pyogenes SKKanGAS growth inhibitors in kanamycin, primary screen, streptokinase expression inhibitor project, SKKanGAS strain, BacTiter-Glo luminescence; 6 h; 1.3% of 300,000 active; inhibition, % at 7.5 µM; AID 1662, 2009;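 active means mean replicate score, as percent of positive control median, at least 50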;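 further: strain carries kanamycin resistance gene driven by streptokinase promoter and grows in 40 µg/ml kanamycin; loss of luminescence reflects streptokinase promoter inhibition or plain growth inhibition; 0% = median of DMSO wells and 100% = positive control at its reference dose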
IDE cell inh: human IDE inhibitors in live cells, primary screen, fluorescence polarization, HEK cells, FAbetaB substrate; inhibition, % at 5.59 µM; FAbetaB cleavage; AID 434962, 2010; 0.41% of 320,000 active;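 active means percent inhibition above the average of all tested compounds plus 3 SD, set per screening campaign, cut at about 16% in these data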;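 further: IDE supplied by intact live HEK cells; FP after avidin binding of uncleaved biotin substrate so inhibition keeps polarization high; 0% = DMSO wells and 100% = 60 µM reference IDE inhibitor Ii1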
IDE act: human IDE activators in live cells, primary screen, fluorescence polarization, HEK cells, FAbeta-B substrate. Insulin-degrading enzyme (Homo sapiens), P14735. FAbeta-B cleavage; 0% vehicle, 100% cell-free pure enzyme wells. activation, % at 5.96 µM. 0.073% of 340,000 active. AID 493087, 2011;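 active means activation above the mean of all tested compounds plus 3 SD, set per screening campaign, cut at about 17% in these data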
PP5 primary: PP5 phosphatase inhibitors, primary screen, biochemical, fluorescence | purified PP5c, OMFP substrate fluorescence | 0.18% of 320,000 active | AID 1987, 2009 | inhibition, % at 6.7 µM;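 active means inhibition above the campaign's mean inhibition across all tested compounds plus 3 SD, cut at about 9.5% in these data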;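 further: 0% = DMSO only and 100% = 100 µM cantharidin control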
Target sequence (P53041 whole entry, looked up): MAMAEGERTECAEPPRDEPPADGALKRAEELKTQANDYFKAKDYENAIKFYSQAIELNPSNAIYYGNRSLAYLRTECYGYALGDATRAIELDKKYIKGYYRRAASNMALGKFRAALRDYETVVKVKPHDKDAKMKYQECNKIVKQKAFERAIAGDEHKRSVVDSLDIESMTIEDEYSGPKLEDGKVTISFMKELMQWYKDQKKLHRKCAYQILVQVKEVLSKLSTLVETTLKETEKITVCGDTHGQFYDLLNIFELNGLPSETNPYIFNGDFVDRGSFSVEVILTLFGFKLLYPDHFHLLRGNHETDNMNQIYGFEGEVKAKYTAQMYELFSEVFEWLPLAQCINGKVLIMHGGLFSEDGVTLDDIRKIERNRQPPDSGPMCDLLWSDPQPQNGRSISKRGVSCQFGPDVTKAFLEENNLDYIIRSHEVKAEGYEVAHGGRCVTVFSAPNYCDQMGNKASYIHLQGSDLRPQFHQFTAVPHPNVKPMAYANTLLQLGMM
Granule exo inh: LAMP-1 surface exposure blockers, TALL-104 cells – cell-based, flow cytometry, MLPCN library, primary screen | inhibition, % at 10 µM | 0.66% of 360,000 active | TALL-104 LAMP-1 surface exposure; cells stimulated with thapsigargin and PMA;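 active means inhibition above about 55%, limit read from the data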
PP1 counter: PP1-alpha phosphatase inhibitors, primary screen, counter-screen for PP5 inhibitor project, biochemical, fluorescence, OMFP substrate, single point; Serine/threonine-protein phosphatase PP1-alpha catalytic subunit (Homo sapiens), P62136; purified PP1alpha; inhibition, % at 6.7 µM; 0.9% of 320,000 active;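 active means inhibition above the mean inhibition of all tested compounds plus 3 SD, computed separately for each screening campaign, cut at about 15% in these data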
* hit, by the source's call. Hits are enriched below; roughly 2.8% of the tested compounds scored in any of these assays.

`COc1cc(OC)c(-c2c3cc(O)c(=O)cc-3oc3cc(O)c(O)cc23)cc1OC` gave IDE cell inh -54.9, IDE act 40.7*, PP5 primary -12.2, Granule exo inh 1.1 and PP1 counter -7.5.
O=C(Nc1cccc(-c2csc(Nc3cccc(C(F)(F)F)c3)n2)c1)c1cc([N+](=O)[O-])cc(C(F)(F)F)c1 was read as SKKanGAS inh 77.4*, IDE cell inh 2.7, IDE act -1.8, PP5 primary 0.6, Granule exo inh 9.4 and PP1 counter -2.4.
For C[C@@]12CCC=C[C@H]1[C@H](c1ccc3ccccc3c1)N(Cc1ccccc1)C2=O the results were SKKanGAS inh 69.5*, IDE cell inh -6.3, IDE act 2.4, PP5 primary 2.8, Granule exo inh 2.8 and PP1 counter 2.3.
For COc1ccc(NC2CCCN(C(=O)c3cc(CC(C)C)nc(N)n3)C2)cc1 (centres undefined) the results were SKKanGAS inh 1.4, IDE cell inh 2.5, IDE act -0.4, PP5 primary 2.2, Granule exo inh 3.7 and PP1 counter 0.3.
`O=C(/C=C/c1ccco1)Oc1cc(Br)cc(/C=N/NC(=O)c2ccccc2O)c1` gave SKKanGAS inh 88.2*, IDE cell inh 5.0, IDE act 5.9, PP5 primary 4.1, Granule exo inh 78.2* and PP1 counter 4.4.
For COc1ccccc1/C=C(/C(=O)OCC(=O)Nc1cc(C)ccc1C)c1ccccc1 the results were SKKanGAS inh 55.4*, IDE cell inh 4.0, IDE act -1.6, PP5 primary 3.3, Granule exo inh -1.4 and PP1 counter 1.2.
Screening CSCCC(C(=O)Nc1c(C)cccc1C)n1c(COc2ccc(C)cc2)nc2ccccc21 (centres undefined) returned Granule exo inh -5.3.
`CC(C)(C)c1csc(NNC(=O)c2ccc(Cl)cc2)n1` gave SKKanGAS inh 90.1*, IDE cell inh 6.9, PP5 primary 4.9, Granule exo inh 7.1 and PP1 counter 0.4.
Screening COc1cccc(NC(=O)Nc2nc(SC)ns2)c1 returned SKKanGAS inh 48.8, IDE cell inh -6.4, IDE act 10.7, PP5 primary 2.1, Granule exo inh 28.6 and PP1 counter 2.1.
`C/C(=N\Nc1nc(N2CCCCCC2)nc(N2CCCCCC2)n1)c1ccccc1` gave SKKanGAS inh 58.9*, IDE cell inh -4.4, IDE act 9.3, PP5 primary 3.3, Granule exo inh -1.8 and PP1 counter 0.7.
Nc1c(-c2ccc(F)c(F)c2)nc2ncccn12 was read as Granule exo inh -0.9.
`COc1cccc(-c2nnc(Nc3nc4c(F)cccc4s3)o2)c1` gave SKKanGAS inh 67.6*, IDE cell inh 1.0, IDE act -3.4, PP5 primary 0.3, Granule exo inh 3.5 and PP1 counter 5.0.
`C=C(C)COc1ccc(-c2nc(N)nc(C)c2Oc2ccccc2OC)c(O)c1` gave SKKanGAS inh 26.1, IDE cell inh 0.1, IDE act 5.0, PP5 primary 6.7, Granule exo inh 6.0 and PP1 counter 5.5.
For COc1ccc2ncc(S(=O)(=O)c3ccccc3)c(N3CCN(c4ccccc4)CC3)c2c1 the results were SKKanGAS inh 66.8*, IDE cell inh 1.1, IDE act 9.7, PP5 primary -0.1, Granule exo inh -1.7 and PP1 counter 1.1.
Screening Cc1oc(-c2ccccc2Cl)nc1CS(=O)CC(=O)NCCCN1CC(C)CC(C)C1 (centres undefined) returned SKKanGAS inh -7.0, IDE cell inh 3.6, IDE act -0.4, PP5 primary 0.1, Granule exo inh -1.0 and PP1 counter -2.7.
For CCC(/C=C1\Sc2ccc(OC)cc2N1CC)=C\c1sc2ccc(OC)cc2[n+]1CCCS(=O)(=O)[O-] the results were SKKanGAS inh 22.0, IDE cell inh 3.1, IDE act 0.6, PP5 primary 5.6, Granule exo inh 0.1 and PP1 counter 1.1.
`COc1ccc(-c2n[nH]c(C)c2-c2ccc(Cl)cc2)c(O)c1` gave SKKanGAS inh 68.3*, IDE cell inh -2.4, IDE act 2.6, PP5 primary 8.5, Granule exo inh 3.0 and PP1 counter -1.4.
Screening COc1ccccc1N1CCN(C(=O)c2ccc3c(c2)NC(=O)C(CSCc2ccccc2C)N3)CC1 (centres undefined) returned SKKanGAS inh 12.8, IDE cell inh 0.1, PP5 primary 0.1 and PP1 counter 23.0*.
Cc1ccc(N=Nc2c(N)[nH]n3c(=O)cc(C)nc23)cc1 was read as SKKanGAS inh 6.1, IDE cell inh 8.0, IDE act 4.9, PP5 primary -1.0, Granule exo inh -2.8 and PP1 counter -1.1.
Cc1ccccc1S(=O)(=O)Cc1ccc(C(=O)N2CC(C)CC(C)C2)o1 (centres undefined) was read as SKKanGAS inh 6.1, IDE cell inh 3.4, IDE act 6.3, PP5 primary 2.6, Granule exo inh -5.3 and PP1 counter -1.3.
CCN(CC)c1ccc(CNCc2cccs2)cc1 was read as SKKanGAS inh -1.9, IDE cell inh 0.8, IDE act -1.4, PP5 primary 1.2, Granule exo inh 0.4 and PP1 counter 17.4*.
For CCCCn1c(NC(=O)c2ccc(F)cc2)c(C#N)c2nc3ccccc3nc21 the results were SKKanGAS inh 30.8, IDE cell inh 1.5, PP5 primary 14.5* and PP1 counter 5.1.
Screening Cc1ccccc1C1C(C#N)=C2N=C(N)c3c(sc4c3CCCCC4)N2C2=C1C(=O)CC(C)(C)C2 (centres undefined) returned SKKanGAS inh 21.4, IDE cell inh -0.1, IDE act -15.8, PP5 primary 3.3, Granule exo inh 1.3 and PP1 counter 15.3*.
`CCCn1c(CN2CCN(C(=O)OCC)CC2)nc2cc(NC(=O)CC)ccc21` gave SKKanGAS inh 10.3, IDE cell inh -2.1, IDE act 2.3, PP5 primary -0.3, Granule exo inh 3.3 and PP1 counter -0.8.
`COCC(=O)OCC(=O)N1N=C(c2ccc(Cl)cc2)CC1c1ccco1` (centres undefined) gave SKKanGAS inh -1.6, IDE cell inh 2.1, IDE act -0.8, PP5 primary 1.1, Granule exo inh 2.1 and PP1 counter -1.6.
O=C(OCC(=O)N1CCCC1=O)c1nc(Cl)c(Cl)c(Cl)c1Cl was read as SKKanGAS inh -2.7, IDE cell inh -0.2, IDE act 0.6, PP5 primary -4.1, Granule exo inh -1.1 and PP1 counter -12.5.
Screening Cc1cccc(OCCCCc2c(C)n[nH]c2C)c1C returned SKKanGAS inh 99.4*, IDE cell inh 4.0, IDE act -1.4, PP5 primary 7.3, Granule exo inh -1.4 and PP1 counter -8.0.
